Assay results reported in PMC4336329 (PLoS ONE, 2015).
Screen size: about 310,000 compounds; about 14,000 (4.5%) showed an effect of 50% or more. The effect is printed as a negative number. Many of the other results were omitted from the sample, so strong results are more common in it than they were.

Target: human ether-à-go-go-related gene (hERG) potassium channel (human, UniProt Q12809)
Assay: primary screen, population patch clamp on CHO cells stably expressing hERG; higher = less effect of the substance
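Further: peak tail current of the secondary pulse compared with the same well before compound.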

Chain of human ether-à-go-go-related gene (hERG) potassium channel (Q12809 whole entry, looked up): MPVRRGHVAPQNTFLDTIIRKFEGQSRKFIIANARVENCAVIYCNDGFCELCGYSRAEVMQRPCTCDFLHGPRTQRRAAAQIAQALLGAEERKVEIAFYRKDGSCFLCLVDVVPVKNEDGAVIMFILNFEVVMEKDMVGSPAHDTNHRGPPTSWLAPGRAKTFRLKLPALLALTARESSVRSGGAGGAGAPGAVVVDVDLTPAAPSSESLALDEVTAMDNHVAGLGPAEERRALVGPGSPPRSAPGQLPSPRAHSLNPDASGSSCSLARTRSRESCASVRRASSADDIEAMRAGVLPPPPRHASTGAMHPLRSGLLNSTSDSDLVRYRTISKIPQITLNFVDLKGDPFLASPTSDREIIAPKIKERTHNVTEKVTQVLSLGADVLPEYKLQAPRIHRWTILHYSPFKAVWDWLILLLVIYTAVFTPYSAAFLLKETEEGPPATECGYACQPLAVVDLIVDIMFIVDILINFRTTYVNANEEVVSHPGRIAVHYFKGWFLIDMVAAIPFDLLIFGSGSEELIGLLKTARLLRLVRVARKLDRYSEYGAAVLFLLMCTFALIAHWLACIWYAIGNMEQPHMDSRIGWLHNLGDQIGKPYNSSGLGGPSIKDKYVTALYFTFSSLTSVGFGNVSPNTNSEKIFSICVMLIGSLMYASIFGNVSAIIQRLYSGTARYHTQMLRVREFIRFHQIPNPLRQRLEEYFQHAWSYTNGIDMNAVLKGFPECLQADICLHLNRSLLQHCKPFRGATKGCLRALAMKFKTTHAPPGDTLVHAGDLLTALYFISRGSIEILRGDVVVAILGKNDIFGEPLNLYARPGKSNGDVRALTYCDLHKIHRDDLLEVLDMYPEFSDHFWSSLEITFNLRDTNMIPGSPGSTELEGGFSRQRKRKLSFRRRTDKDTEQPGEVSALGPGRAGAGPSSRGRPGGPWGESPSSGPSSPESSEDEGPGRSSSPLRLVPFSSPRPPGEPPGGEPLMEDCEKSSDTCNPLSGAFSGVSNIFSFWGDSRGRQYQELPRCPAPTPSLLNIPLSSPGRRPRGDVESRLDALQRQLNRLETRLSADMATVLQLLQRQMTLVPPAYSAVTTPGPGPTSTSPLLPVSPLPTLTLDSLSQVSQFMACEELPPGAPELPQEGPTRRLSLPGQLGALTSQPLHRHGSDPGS

Structure (SMILES) | hERG current change (%, negative = inhibition) at 10uM [%]
CCOC(=O)Nc1cccc(NC(=O)c2cc(OC)cc(OC)c2)c1 | -53.7
Cc1ccc(NC(=O)CN(C)C(=S)NC2CC2)cc1 | 16.4
C=CCn1c2ccccc2c(=O)c2cc(C#Cc3ccccn3)ccc21 | -0.113
Cc1c(C(=O)N2CCOCC2)oc2ccccc12 | 5.05
Cc1cccc(C)c1NC(=O)C(NC(=O)c1ccccn1)c1ccc([N+](=O)[O-])cc1 (stereo not shown) | 7.6
CCC(C(=O)c1ccc2ncccc2c1)c1ccccc1 (stereo not shown) | -52.7
Cl.O=C(CCc1ccc(S(=O)(=O)N2CCOCC2)cc1)N1CCN(Cc2ccc3c(c2)OCO3)CC1 | -34.3
N#CCCn1cc(C(=O)Nc2ccccc2Cl)c(-c2ccc(F)cc2)n1 | 14
COc1ccc(CNC(=O)CN(Cc2ccc(F)cc2)C(=O)c2csnn2)cc1 | -70.4
CCn1c(SCCC(=O)O)nnc1-c1cccnc1 | 4.65
COc1ccccc1N(CC(=O)NCCSCc1ccc(Cl)cc1)S(C)(=O)=O | -0.283
COC(=O)CNC(=O)C1CCN(S(=O)(=O)c2cnc[nH]2)CC1 | -1.84
CC(=O)Nc1ccccc1NC(=O)C/C(C)=N/NC(=O)C(=O)N1CCCCC1 | -13.3
CC1CN(CCCSc2ccc(Cl)cc2)CC(C)O1.O=C(O)C(=O)O (stereo not shown) | -47.9
CS(=O)(=O)N(CC(=O)N1CCN(Cc2ccccc2)CC1)c1ccc2c(c1)OCCO2 | -5.94
COCCNc1nc(-c2ccccc2)nc2ccccc12.Cl | -32.5
Cc1ccc(NC(=O)C2CCN(S(=O)(=O)c3cccs3)CC2)cc1C | -31.1
Cc1cc(Cl)ccc1OCC(=O)Nc1nc(-c2cccs2)cs1 | 15.6
Cc1ccc(S(=O)(=O)N2CCCC2C(=O)Nc2cc(C)on2)cc1 (stereo not shown) | -1.05
COc1ccc2sc(N(CCN(C)C)C(=O)/C=C/c3cccs3)nc2c1.Cl | -33.2
Clc1cccc(CNCCc2ccc3c(c2)OCO3)c1.O=C(O)C(=O)O | -24
COC(=O)Cn1c(=NC(=O)c2cc(OC)c(OC)c(OC)c2)sc2cc(OC)ccc21 | 1.18

Structure (SMILES) | hERG current change (%, negative = inhibition) at 10uM [%]
CCCCc1ccc(NC(=O)C(C)CC)cc1 (stereo not shown) | -50.5
CCn1ccnc1CN1CCC(n2nccc2NC(=O)CCc2ccccc2)CC1 | -3.91
CCOC(=O)C1(CCOc2ccccc2)CCN(Cc2cc(OC)c(O)c(OC)c2)CC1 | -77.6
COc1cc2nc(N3CCN(C(=O)[C@H]4COc5ccccc5O4)CC3)nc(N)c2cc1OC | -37.7
COc1ccc(CN2C(=NC(=O)CCc3ccccc3)SC3CS(=O)(=O)CC32)cc1 (stereo not shown) | 3.85
OCCC1CN(Cc2cc3ccccc3o2)CCN1Cc1ccc(F)cc1 (stereo not shown) | -11.8
O=C(c1ccc([N+](=O)[O-])s1)N1CCN(c2ccc(C(F)(F)F)cn2)CC1 | -67.5
CCN1CCN(Cc2cc(OC)c3c(c2)OCO3)CC1 | 9.99
O=C(Nc1nnc(-c2ccc(Br)cc2)o1)C1=COCCO1 | 3.07
CCCN(CCC)CC(O)Cn1c2ccccc2c2ccccc21 (stereo not shown) | -32.1
CCOC(=O)C1CCN(C(=O)COC(=O)c2oc3ccc(OC)cc3c2C)CC1 | -55.6
COc1ccc(OCc2cc(C(=O)N3CCC(OC)CC3)no2)c2ccccc12 | 14.4
CC(CS(=O)(=O)c1ccc2c(c1)NC(=O)CS2)C(=O)N1CCN(c2cccc(Cl)c2)CC1 (stereo not shown) | -52.1
O=[N+]([O-])c1ccc(Oc2cnc3ccccc3n2)cc1 | 7.44
CCN(CC(=O)NCc1ccco1)S(=O)(=O)c1ccc(OC)cc1 | 3.31
CSc1ncccc1C(=O)OCC(=O)Nc1cc(C(F)(F)F)ccc1N1CCOCC1 | -20.2
Cc1cc(C)c(NC(=O)CSc2ccc(-c3ccccn3)nn2)c(C)c1 | 17.9
O=C(c1ccco1)N1CCN(c2ccc(Cl)c(Cl)c2)CC1 | -29.7
Cc1nn(-c2ccc(F)cc2)c(C)c1CN1CCN(CCc2ccccc2)C(CCO)C1 (stereo not shown) | -67.5
Cc1ccc(NC(=O)c2ccc(OCC3CCCO3)cc2)c(C)c1 (stereo not shown) | -9.65
CC(CNC(=O)c1cc(COc2ccc3ncccc3c2)on1)c1ccccc1 (stereo not shown) | 9.51
